The nature of assay [1]: ATG_PBREM_CIS: Attagene CIS-FACTORIAL HepG2 Assay for human Phenobarbital-responsive Enhancer Module (PBREM) (AID 2282955). The note with it: HepG2 PBREM cis-reporter, Attagene multiplexed transcription; actives raise or lower the signal. Summed up: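 Readout: reporter mRNA, fluorescent RT-PCR fragments separated by capillary electrophoresis. System: HepG2 transiently transfected with cis-regulated reporter units. Exposure: 24 h. Analysis: bidirectional, DMSO baseline.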

Assay [2] concerns the target Paired box protein Pax-6 (Homo sapiens) (UniProt P26367). The assay is described as follows: ATG_Pax6_CIS: Attagene CIS-FACTORIAL HepG2 Assay for human Paired Box 6 (PAX6) (AID 2282956). To be noted: HepG2 CIS-FACTORIAL PAX6 reporter transcription, RNA readout; actives raise or lower the signal. Summed up: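 DMSO-referenced bidirectional fits of reporter mRNA fluorescence; HepG2 with transient cis-promoter MRTUs, 24 h post-dose, RT-PCR plus capillary electrophoresis detection.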

Assay [3] is described as follows: ATG_PXRE_CIS: Attagene CIS-FACTORIAL HepG2 Assay for human Pregnane X Receptor Element (PXRE) (AID 2282957). The note with it: HepG2 Attagene CIS-FACTORIAL PXRE reporter, mRNA; actives raise or lower the signal. The method in brief:
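Bidirectional activity, baselined to DMSO, derived from reporter mRNA fluorescence (RT-PCR plus capillary electrophoresis) in HepG2 cells bearing cis-promoter reporter units, 24 h exposure.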

Assay [4] can be described thus: ATG_Sox_CIS: Attagene CIS-FACTORIAL HepG2 Assay for human SRY-box transcription factor (SOX) (AID 2282960). To be noted: HepG2 Attagene cis-factorial SOX reporter, mRNA; actives raise or lower the signal. The method in brief:
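Using transiently transfected HepG2 cells, reporter transcription driven by cis elements was assessed 24 h after dosing. Signal was fluorescence of capillary-separated RT-PCR products, with DMSO defining baseline activity.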

The target of assay [5] is Transcription factor Sp1 (Homo sapiens) (UniProt P08047). In words: ATG_Sp1_CIS: Attagene CIS-FACTORIAL HepG2 Assay for human Specificity Protein 1 (Sp1) (AID 2282961). To be noted: HepG2 Sp1 cis-reporter transcription, actives raise or lower the signal. The method in brief:
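After transient transfection of HepG2 cells with cis-promoter reporter units and 24 h chemical treatment, reporter transcripts were quantified by RT-PCR and capillary electrophoresis fluorescence. Gain- and loss-of-signal fitted against DMSO.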

The nature of assay [6]: ATG_SREBP_CIS: Attagene CIS-FACTORIAL HepG2 Assay for human Sterol Regulatory Element Binding (SREBP) (AID 2282962). The note with it: HepG2 Attagene cis-factorial SREBP reporter, mRNA; actives raise or lower the signal. The method in brief: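 In this cis-format assay, HepG2 liver cells express reporters controlled by promoter elements responsive to native transcription factors. Exposure lasts 24 h; reporter mRNA fluorescence from capillary electrophoresis gives the signal, fitted bidirectionally against DMSO.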

The nature of assay [7]: ATG_TA_CIS: Attagene CIS-FACTORIAL HepG2 Assay for human TA Basal Promoter (AID 2282964). To be noted: HepG2 Attagene CIS-factorial TA basal promoter reporter; actives raise or lower the signal. The method in brief:
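Cis-factorial format in HepG2: reporters report endogenous factors, not chimeric Gal4 fusions. After 24 h treatment, reporter transcripts were measured by RT-PCR-capillary electrophoresis fluorescence, analysed bidirectionally versus DMSO.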

Assay [8] in a line: ATG_TCF_b_cat_CIS: Attagene CIS-FACTORIAL HepG2 Assay for human T-Cell-Factor with beta-catenin (TCF/b-cat) (AID 2282965). The note with it: HepG2 TCF/beta-catenin cis-reporter transcription, actives raise or lower the signal. The method in brief:
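Endogenous transcription factor activity is captured through cis-promoter reporter constructs transiently introduced into human HepG2 liver cells. Induced reporter mRNA is measured after 24 h and fitted bidirectionally relative to DMSO.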

A short description of assay [9]: ATG_TAL_CIS: Attagene CIS-FACTORIAL HepG2 Assay for human TAL Basal Promoter (AID 2282966).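 Also: background control endpoint measuring basal TAL promoter reporter mRNA not a specific factor.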 To be noted: HepG2 Attagene cis-factorial TAL promoter reporter; actives raise or lower the signal. The method in brief:
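Human hepatoma HepG2 cells, transfected with promoter-regulated reporter units, were treated 24 h. Reporter transcript levels, measured through RT-PCR and capillary electrophoresis, were fitted for gain or loss relative to DMSO.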

The nature of assay [10]: ATG_VDRE_CIS: Attagene CIS-FACTORIAL HepG2 Assay for human Vitamin D Receptor Element (VDRE) (AID 2282968). The note with it: HepG2 VDRE cis-reporter transcription, actives raise or lower the signal. The method in brief: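 Measures endogenous factor activity through cis-element-driven reporter transcripts in transiently transfected HepG2. Cells are treated 24 h; reporter mRNA is quantified by RT-PCR and capillary electrophoresis; fitting is bidirectional.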

Assay [11] concerns the target Nuclear receptor subfamily 1 group I member 3 (Homo sapiens) (UniProt Q14994). The assay is described as follows: ATG_CAR_TRANS: Attagene TRANS-FACTORIAL HepG2 Assay for human Constitutive Androstane Receptor (CAR) (AID 2282969; active = hit-call score of the fitted dose curve at least 0.9, where 1 is the maximum;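 also: activators raise reporter mRNA above DMSO so AC50 marks induction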). The note with it: HepG2 Attagene TRANS-FACTORIAL CAR reporter. Summed up: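 Signal is reporter mRNA induction relative to DMSO, measured 24 h after dosing by RT-PCR with fluorescent primer extension and capillary electrophoresis. Human HepG2 liver cells carried transiently transfected chimeric NR-Gal4/GAL4-UAS reporter constructs.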

The target of assay [12] is Estrogen receptor (Homo sapiens) (UniProt P03372). The assay is described as follows: ATG_ERa_TRANS: Attagene TRANS-FACTORIAL HepG2 Assay for human Estrogen Receptor alpha (ERa) (AID 2282970; active = hit-call score of the fitted dose curve at least 0.9, where 1 is the maximum). To be noted: HepG2 Attagene TRANS ERa GAL4 reporter, mRNA. Summed up:
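Signal derives from fluorescence of labelled reporter PCR fragments separated by capillary electrophoresis. HepG2 cells transiently carrying multiple GAL4-UAS reporter units were treated 24 hours, and induction above DMSO baseline was fitted as activity.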

Assay [13] has as its target X-box-binding protein 1 (Homo sapiens) (UniProt P17861). The assay is described as follows: ATG_Xbp1_CIS: Attagene CIS-FACTORIAL HepG2 Assay for human X-box Binding Protein 1 (XBP1) (AID 2282972). To be noted: HepG2 XBP1 cis-element reporter, Attagene multiplex; actives raise or lower the signal. Summed up:
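Changes in reporter transcript abundance, read by RT-PCR and capillary electrophoresis, reflect endogenous transcription factor activity. Transfected HepG2 cells received compound for 24 hours; DMSO defined baseline for bidirectional analysis.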

A short description of assay [14]: ATG_M_19_TRANS: Attagene TRANS-FACTORIAL HepG2 Assay for M19 Transcription Factor (Internal Marker) (AID 2282974; active = hit-call score of the fitted dose curve at least 0.9, where 1 is the maximum). To be noted: HepG2 Attagene TRANS-FACTORIAL M19 internal marker reporter. The method in brief: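 Gain-of-signal in reporter mRNA, relative to DMSO, was scored from capillary electrophoresis fluorescence. HepG2 cells carried transiently transfected multiple reporter transcription units and were incubated with test chemicals for 24 h.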

Assay [15] in a line: ATG_GAL4_TRANS: Attagene TRANS-FACTORIAL HepG2 Assay for GAL4 (Internal Marker) (AID 2282976; active = hit-call score of the fitted dose curve at least 0.9, where 1 is the maximum). To be noted: HepG2 Attagene TRANS GAL4 internal marker reporter. Summed up: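 Liver HepG2 line bearing multiplexed GAL4-UAS reporter constructs; 24 h chemical treatment. Transcripts were quantified as fluorescent fragments on capillary electrophoresis after RT-PCR and HpaI cut, with activity fitted upward from DMSO.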

Assay [16] deals with Signal transducer and activator of transcription 3 (Homo sapiens) (UniProt P40763). In words: ATG_STAT3_CIS: Attagene CIS-FACTORIAL HepG2 Assay for human Signal Transducer and Activator of Transcription 3 (STAT3) (AID 2282963). The note with it: HepG2, Attagene cis-factorial STAT3 reporter transcription; actives raise or lower the signal. Summed up: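 Cis-factorial format: endogenous transcription factors in HepG2 drive transfected reporter units. After 24 h treatment, reporter RNA was reverse-transcribed, amplified, FAM-labelled and HpaI-digested before CE analysis; activity scored in both directions against DMSO.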
Chain of Signal transducer and activator of transcription 3 (Homo sapiens) (P40763 whole entry, looked up): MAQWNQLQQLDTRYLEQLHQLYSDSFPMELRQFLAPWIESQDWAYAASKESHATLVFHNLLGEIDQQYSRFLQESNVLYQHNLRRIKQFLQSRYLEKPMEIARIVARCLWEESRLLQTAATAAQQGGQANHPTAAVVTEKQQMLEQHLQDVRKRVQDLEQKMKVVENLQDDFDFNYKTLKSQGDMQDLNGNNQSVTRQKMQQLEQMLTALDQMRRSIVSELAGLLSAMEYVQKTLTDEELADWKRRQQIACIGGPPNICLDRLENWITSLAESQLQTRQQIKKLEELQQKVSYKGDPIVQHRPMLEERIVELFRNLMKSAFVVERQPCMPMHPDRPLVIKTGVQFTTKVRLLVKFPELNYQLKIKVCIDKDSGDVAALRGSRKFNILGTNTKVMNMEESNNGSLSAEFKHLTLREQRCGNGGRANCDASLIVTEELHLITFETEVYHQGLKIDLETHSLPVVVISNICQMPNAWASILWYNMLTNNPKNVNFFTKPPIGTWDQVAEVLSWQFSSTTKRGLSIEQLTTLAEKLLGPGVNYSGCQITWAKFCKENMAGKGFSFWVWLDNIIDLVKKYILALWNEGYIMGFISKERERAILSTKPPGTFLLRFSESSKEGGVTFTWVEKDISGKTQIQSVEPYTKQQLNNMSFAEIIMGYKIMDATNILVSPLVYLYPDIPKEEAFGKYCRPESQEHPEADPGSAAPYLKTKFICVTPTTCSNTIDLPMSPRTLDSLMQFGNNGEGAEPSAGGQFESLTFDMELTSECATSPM

Assay [17] in a line: ATG_TGFb_CIS: Attagene CIS-FACTORIAL HepG2 Assay for human Transforming Growth Factor (TGF) (AID 2282967). To be noted: HepG2 Attagene CIS TGFb reporter, mRNA transcription; actives raise or lower the signal. The method in brief: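 Multiplexed cis-reporter HepG2 system, 24 h treatment; mRNA induction read by fluorescence after RT-PCR and CE; DMSO negative control, bidirectional curve fitting.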

Assay [18] is described as follows: ATG_RORE_CIS: Attagene CIS-FACTORIAL HepG2 Assay for human RAR-related Orphan Receptor Element (RORE) (AID 2282959). To be noted: HepG2 Attagene cis-factorial RORE reporter, mRNA; actives raise or lower the signal. Summed up: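 Measured here: transcript induction of a cis-regulated reporter in HepG2 cells transiently transfected via FuGene 6. After 24 h, RNA was processed by RT-PCR and fluorescent capillary electrophoresis; DMSO defined baseline activity.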

The nature of assay [19]: ATG_PPRE_CIS: Attagene CIS-FACTORIAL HepG2 Assay for human Peroxisome Proliferator-activated Response Element (PPRE) (AID 2282958). To be noted: HepG2 PPRE cis-element reporter, Attagene transcription factor profiling; actives raise or lower the signal. The method in brief: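 After human HepG2 hepatoma cells were transiently transfected with cis-promoter reporter constructs, they were exposed to test chemicals for 24 hours. Reporter RNA was then reverse-transcribed, PCR-amplified, FAM-labeled, HpaI-digested and quantified by capillary electrophoresis.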

Assay [20] addresses Steroid hormone receptor ERR1 (Homo sapiens) (UniProt P11474). The assay is described as follows: ATG_ERRa_TRANS: Attagene TRANS-FACTORIAL HepG2 Assay for human Estrogen-Related Receptor alpha (ERRa) (AID 2282971; active = hit-call score of the fitted dose curve at least 0.9, where 1 is the maximum). To be noted: HepG2 Attagene TRANS reporter, ERRa transactivation. Summed up: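 Signal gain relative to DMSO for an ERRa-Gal4 chimeric receptor, read as reporter mRNA by RT-PCR/capillary electrophoresis. Human HepG2 liver cells, transient multiplex reporter transfection, 24 h chemical exposure.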

Inconclusive results are not listed. Active and inactive are the calls of the source. The calls were made as follows, unless noted: active = hit-call score of the fitted dose curve at least 0.9, where 1 is the maximum; inactive = score below 0.9.

Chain of X-box-binding protein 1 (Homo sapiens) (P17861 whole entry, looked up): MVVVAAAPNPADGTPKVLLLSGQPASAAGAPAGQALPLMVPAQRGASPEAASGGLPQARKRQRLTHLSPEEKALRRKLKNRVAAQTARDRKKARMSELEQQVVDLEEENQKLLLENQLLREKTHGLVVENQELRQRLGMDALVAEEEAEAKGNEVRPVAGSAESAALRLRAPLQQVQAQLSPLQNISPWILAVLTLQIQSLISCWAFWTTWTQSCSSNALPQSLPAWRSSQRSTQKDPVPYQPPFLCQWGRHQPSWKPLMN
Chain of Transcription factor Sp1 (Homo sapiens) (P08047 whole entry, looked up): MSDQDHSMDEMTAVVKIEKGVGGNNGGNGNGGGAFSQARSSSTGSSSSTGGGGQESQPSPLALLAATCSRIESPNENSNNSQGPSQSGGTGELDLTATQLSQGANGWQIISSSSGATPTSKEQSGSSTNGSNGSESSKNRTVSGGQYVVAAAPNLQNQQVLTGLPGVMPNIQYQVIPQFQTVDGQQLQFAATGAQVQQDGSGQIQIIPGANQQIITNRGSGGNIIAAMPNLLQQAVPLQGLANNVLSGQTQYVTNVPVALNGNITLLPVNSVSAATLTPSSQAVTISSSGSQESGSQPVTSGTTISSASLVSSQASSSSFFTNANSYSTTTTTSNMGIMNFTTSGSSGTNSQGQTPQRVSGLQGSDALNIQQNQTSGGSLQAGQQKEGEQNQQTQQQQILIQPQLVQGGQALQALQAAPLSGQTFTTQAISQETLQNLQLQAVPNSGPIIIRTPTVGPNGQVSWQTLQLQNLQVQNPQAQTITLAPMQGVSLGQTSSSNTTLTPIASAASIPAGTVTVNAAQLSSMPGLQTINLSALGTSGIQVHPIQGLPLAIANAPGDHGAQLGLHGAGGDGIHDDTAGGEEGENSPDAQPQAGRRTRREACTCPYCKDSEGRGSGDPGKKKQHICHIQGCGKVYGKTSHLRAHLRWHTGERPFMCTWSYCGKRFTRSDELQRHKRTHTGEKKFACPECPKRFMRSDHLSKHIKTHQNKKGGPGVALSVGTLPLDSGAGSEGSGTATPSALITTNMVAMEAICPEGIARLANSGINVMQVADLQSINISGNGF
Chain of Paired box protein Pax-6 (Homo sapiens) (P26367 whole entry, looked up): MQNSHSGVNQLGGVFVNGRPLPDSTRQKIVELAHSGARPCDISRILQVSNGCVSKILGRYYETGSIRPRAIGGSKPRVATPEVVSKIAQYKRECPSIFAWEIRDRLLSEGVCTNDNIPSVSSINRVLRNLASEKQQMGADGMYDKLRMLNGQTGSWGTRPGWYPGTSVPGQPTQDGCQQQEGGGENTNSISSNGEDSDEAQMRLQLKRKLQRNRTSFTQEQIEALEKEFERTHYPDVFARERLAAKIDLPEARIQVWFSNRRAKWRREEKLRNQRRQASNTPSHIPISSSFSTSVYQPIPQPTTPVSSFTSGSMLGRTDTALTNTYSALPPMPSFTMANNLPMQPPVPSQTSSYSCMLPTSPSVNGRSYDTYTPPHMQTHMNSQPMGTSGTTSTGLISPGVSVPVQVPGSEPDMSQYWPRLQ
Chain of Estrogen receptor (Homo sapiens) (P03372 whole entry, looked up, the tested form may be a part): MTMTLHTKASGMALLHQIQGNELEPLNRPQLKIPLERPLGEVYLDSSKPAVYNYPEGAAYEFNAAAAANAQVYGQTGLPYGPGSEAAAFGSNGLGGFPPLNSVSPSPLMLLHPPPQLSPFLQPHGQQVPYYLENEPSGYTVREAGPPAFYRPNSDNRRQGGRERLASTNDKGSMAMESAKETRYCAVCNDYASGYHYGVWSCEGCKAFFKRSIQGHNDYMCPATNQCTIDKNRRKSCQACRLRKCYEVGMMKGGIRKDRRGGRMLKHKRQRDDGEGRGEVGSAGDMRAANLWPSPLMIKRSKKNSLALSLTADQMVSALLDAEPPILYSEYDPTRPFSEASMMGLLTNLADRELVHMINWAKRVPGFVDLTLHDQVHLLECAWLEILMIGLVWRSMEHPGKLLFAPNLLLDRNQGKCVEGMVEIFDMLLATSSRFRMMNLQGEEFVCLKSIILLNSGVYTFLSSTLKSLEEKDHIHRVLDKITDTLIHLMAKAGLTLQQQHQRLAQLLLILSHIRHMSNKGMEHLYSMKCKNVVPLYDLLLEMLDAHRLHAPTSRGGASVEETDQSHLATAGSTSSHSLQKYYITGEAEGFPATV
Chain of Nuclear receptor subfamily 1 group I member 3 (Homo sapiens) (Q14994 whole entry, looked up, the tested form may be a part): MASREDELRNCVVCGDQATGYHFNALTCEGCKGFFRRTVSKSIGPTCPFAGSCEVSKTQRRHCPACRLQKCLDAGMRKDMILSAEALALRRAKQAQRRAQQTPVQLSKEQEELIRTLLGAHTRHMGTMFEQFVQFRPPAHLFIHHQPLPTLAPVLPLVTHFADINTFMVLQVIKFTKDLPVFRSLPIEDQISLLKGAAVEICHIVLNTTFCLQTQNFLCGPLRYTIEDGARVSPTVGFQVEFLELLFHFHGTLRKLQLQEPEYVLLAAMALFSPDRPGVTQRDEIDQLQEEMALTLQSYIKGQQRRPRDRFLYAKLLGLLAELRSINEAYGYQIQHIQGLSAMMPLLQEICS
Chain of Steroid hormone receptor ERR1 (Homo sapiens) (P11474 whole entry, looked up, the tested form may be a part): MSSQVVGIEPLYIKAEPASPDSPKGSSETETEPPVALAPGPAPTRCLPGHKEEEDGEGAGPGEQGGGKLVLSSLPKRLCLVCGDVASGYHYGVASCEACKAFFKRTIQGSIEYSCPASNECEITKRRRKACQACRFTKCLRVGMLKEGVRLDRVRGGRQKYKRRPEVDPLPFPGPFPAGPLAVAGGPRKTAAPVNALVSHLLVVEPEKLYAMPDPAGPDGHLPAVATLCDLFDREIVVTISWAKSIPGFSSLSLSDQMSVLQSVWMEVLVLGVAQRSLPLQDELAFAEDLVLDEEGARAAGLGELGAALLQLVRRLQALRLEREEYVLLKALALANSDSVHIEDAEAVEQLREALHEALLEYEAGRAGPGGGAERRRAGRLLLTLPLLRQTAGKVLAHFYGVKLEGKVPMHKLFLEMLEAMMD

Usually AC50 stands for the concentration at which the activity in the assay is half-maximal. Take `Clc1cc(Cl)c(Cl)c(Cl)c1Cl`: the AC50 is 66.2 µM (active) in assay [1], 27.6 µM (active) in assay [3], 56.2 µM (active) in assay [10] and 27 µM (active) in assay [12]. In addition, the outcome in assay [2], in [4], in assay [5], in [6], in [7] and in [8] was inactive. Further, the molecule was called inactive in assay [9], in assay [11], in assay [13], in assay [14] and in assay [15].

Turning to `CC=C(C)C=CC=C(C)C`, the result in [1], in assay [2], in [4], in assay [5], in assay [6] and in [16] was inactive. Besides, the call in assay [7], in [8], in assay [9], in [17], in [12] and in assay [13] was inactive. Also, the AC50 in assay [3] is 6.96 µM (active); in assay [10] it was 27.7 µM (active).

On to `O=C(Oc1ccccc1)c1ccccc1O`, for which the outcome in assay [1], in [2], in assay [3], in [4], in assay [5] and in assay [6] was inactive. Also, the outcome in assay [16], in assay [7], in [8], in assay [9], in [17] and in assay [11] was inactive. The outcome in [12], in assay [13] and in [15] was inactive.

In the case of `CCOC(=O)[C@H](O)[C@@H](O)C(=O)OCC`, the result in [1], in assay [2], in assay [4], in [5], in assay [6] and in assay [16] was inactive. The result in [7], in assay [8], in assay [9], in assay [17], in [10] and in assay [12] was inactive. Moreover, the result in assay [14] and in assay [15] was inactive. The AC50 in assay [3] was 52.4 µM (active).

Turning to `O=C(O)C1CCC(C(=O)O)CC1` (centres undefined), the outcome in assay [1], in [2], in [3], in assay [18], in assay [5] and in [6] was inactive. Also, the molecule was classed as inactive in assay [16], in [8], in assay [9], in [17], in [10] and in assay [12]. For the same molecule, the molecule was classed as inactive in assay [13].

Take `CCCCCOC(=O)CCCCC`: the result in [1], in assay [3], in assay [19], in assay [18], in [4] and in assay [5] was inactive. Further, the call in [6], in assay [16], in [7], in [8], in [9] and in assay [17] was inactive. In addition, the result in assay [10], in [12], in assay [20], in assay [13] and in assay [14] was inactive.

Take `[Cl][Sc]([Cl])[Cl]`: the result in assay [1], in assay [2], in assay [3], in assay [4], in [5] and in assay [6] was inactive. For the same molecule, the outcome in [16], in assay [7], in [8], in [9], in assay [17] and in assay [10] was inactive. In addition, the outcome in [13], in assay [14] and in assay [15] was inactive.
